# Laboratory results as given in PubChem BioAssay (Tox21).
# A number with no mark means an inactive call. Inconclusive results are not listed. A call without a number means that no potency is given here. Active and inactive are the calls of the source. Unless noted, calls follow the shape of the full dose curve.
# Assays:
# [1] = Nuclear factor erythroid 2-related factor 2/antioxidant responsive element (Nrf2/ARE) small molecule agonists: qHTS cell viability counter screen in human keratinocytes (AID 1919968; active = well fitted curve in the direction sought with a large enough effect in the repeat runs; an effect the other way counts as inactive or inconclusive; also: nearly all actives have a fitted effect of over 55% in size; also: potency is read from the fitted curve at half-maximal effect); details: KeratinoSens HaCaT ARE cells viability, CellTiter-Fluor, 24 h; series mostly up to 92.4 µM
# Summary of the method: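 Viability counter-screen: KeratinoSens reporter cells, DMSO-delivered compounds, 23 h at 37 C, CellTiter-Fluor fluorescence.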
# [2] = Nuclear factor erythroid 2-related factor 2/antioxidant responsive element (Nrf2/ARE) small molecule agonists: luciferase reporter gene qHTS assay in human keratinocytes (AID 1919969); details: KeratinoSens HaCaT ARE-luciferase, luminescence, 24 h; series mostly up to 92.4 µM; also: nearly all actives have a fitted effect of over 35% in size; also: potency is read from the fitted curve at half-maximal effect
# [3] = molecular target: Gonadotropin-releasing hormone receptor (Homo sapiens) (UniProt P30968); test: Human gonadotropin-releasing hormone receptor (GnRHR) small molecule agonists, calcium flux assay in GnRHR-HEK293 cells (AID 1920063); details: calcium flux fluorescence, agonist mode; series mostly up to 57.6 µM; also: nearly all actives have a fitted effect of over 35% in size
# Sequence of Gonadotropin-releasing hormone receptor (Homo sapiens) (P30968 whole entry, looked up): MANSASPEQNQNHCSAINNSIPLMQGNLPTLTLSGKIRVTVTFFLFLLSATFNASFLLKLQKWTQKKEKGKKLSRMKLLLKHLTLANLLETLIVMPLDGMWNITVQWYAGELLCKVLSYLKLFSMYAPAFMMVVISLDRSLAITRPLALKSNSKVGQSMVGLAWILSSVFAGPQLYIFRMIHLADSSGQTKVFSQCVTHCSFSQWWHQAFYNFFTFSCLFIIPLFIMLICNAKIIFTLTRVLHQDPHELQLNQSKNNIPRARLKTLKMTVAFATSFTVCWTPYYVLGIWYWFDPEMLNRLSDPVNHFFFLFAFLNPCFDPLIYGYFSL
# Summary of the method: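 Tox21-format agonist screen using human GnRHR-expressing HEK293 cells and a fluorescent calcium dye; kinetic 3-min fluorescence reading after compound addition, 15-point concentration series run in triplicate.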
# [4] = molecular target: KiSS-1 receptor (Homo sapiens) (UniProt Q969F8); test: Human kisspeptin (KISS1R) small molecule agonists, calcium flux assay in KISS1R-HEK293 cells (AID 1920064; active = well fitted curve in the direction sought with a large enough effect in the repeat runs; an effect the other way counts as inactive or inconclusive); details: KISS1R-HEK293, calcium flux fluorescence, agonist; series mostly up to 76.8 µM
# Sequence of KiSS-1 receptor (Homo sapiens) (Q969F8 whole entry, looked up): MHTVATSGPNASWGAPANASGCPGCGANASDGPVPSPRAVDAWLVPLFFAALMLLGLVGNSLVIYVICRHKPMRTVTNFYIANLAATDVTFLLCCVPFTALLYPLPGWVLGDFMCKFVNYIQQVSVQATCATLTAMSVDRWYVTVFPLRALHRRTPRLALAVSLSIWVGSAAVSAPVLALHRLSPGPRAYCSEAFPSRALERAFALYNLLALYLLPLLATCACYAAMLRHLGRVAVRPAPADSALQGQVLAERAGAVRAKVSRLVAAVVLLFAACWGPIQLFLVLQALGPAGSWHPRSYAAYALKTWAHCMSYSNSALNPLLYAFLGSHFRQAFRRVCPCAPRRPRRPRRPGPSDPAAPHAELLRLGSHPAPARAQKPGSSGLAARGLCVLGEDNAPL
# Summary of the method: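 Intracellular calcium mobilization in KISS1R-HEK293 cells was recorded by fluorescence (Ex/Em 480/540) for 3 min following compound addition to cells pre-loaded 1 h with calcium dye.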
# [5] = G protein-coupled receptor (GPCR) small molecule agonists, calcium flux assay: HEK293 wild type cell line counter screen (AID 1920065); details: HEK293 WT calcium flux, fluorescence, agonist mode; series mostly up to 57.6 µM
# Summary of the method: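 In this agonist-mode screen, ATP is the positive control and DMSO the vehicle. Cells grow 18 h before a 1 h dye incubation at 37 C; signal is taken at Ex/Em 480/540 over 3 min.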
# [6] = p53 small molecule agonists, cell-based qHTS assay with human liver microsomes (AID 1963577); details: HCT-116 p53RE-bla with human liver microsomes, ratio, 16 h; series mostly up to 66 µM;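 also: p53 response element beta-lactamase reporter cells with liver microsomes plus NADPH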
# Summary of the method: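 Reporter activation was measured by LiveBLAzer fluorescence intensity in p53RE-bla cells, which had been exposed to compounds for 16 h at 37 C alongside 0.5 mg/mL human liver microsomes and 0.5 mg/mL NADPH (final concentrations).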
# [7] = p53 small molecule agonists, cell-based qHTS assay with rat liver microsomes (AID 1963578); details: HCT-116 p53RE-bla, beta-lactamase ratio, 16 h; series mostly up to 66 µM
# Summary of the method: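 Compound in DMSO added to p53RE-bla cells 5 h post-plating; rat microsomes/NADPH 0.5 mg/mL final; 16 h, 37 C; LiveBLAzer 2 h RT.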
# [8] = p53 small molecule agonists, cell-based qHTS assay with human liver microsomes: qHTS cell viability counter screen (AID 1963579); details: p53RE-bla HCT-116 viability, ATP luminescence, 16 h, HLM; series mostly up to 66 µM; also: nearly all actives have a fitted effect of over 45% in size
# Summary of the method: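 HLM-supplemented (0.5 mg/mL final) and NADPH-supplemented (0.5 mg/mL final) p53RE-bla cultures, 4,000 cells per well, were dosed with compounds in DMSO for 16 h at 37 C; luminescent ATP detection (CellTiter-Glo, 30 min, room temperature) quantified surviving cells.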
# [9] = p53 small molecule agonists, cell-based qHTS assay with rat liver microsomes: qHTS cell viability counter screen (AID 1963580); details: p53RE-bla HCT-116 + rat microsomes, ATP viability, 16 h; series mostly up to 66 µM; also: nearly all actives have a fitted effect of over 45% in size
# Summary of the method: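 HCT-116 p53RE-bla, 4,000 cells/well, 5 h pre-incubation; cpd + rat liver microsomes 0.5 mg/mL + NADPH 0.5 mg/mL (final); 16 h, 37 C; CellTiter-Glo, 30 min RT; luminescence.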
# [10] = p53 small molecule agonists, cell-based qHTS assay: qHTS cell viability counter screen (AID 1963581); details: p53RE-bla HCT-116 viability, ATP luminescence, 16 h; series mostly up to 66 µM; also: nearly all actives have a fitted effect of over 45% in size
# Summary of the method: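 Compounds are pinned onto HCT-116 p53RE-bla cells and left 16 h at 37 C. Following the reporter FRET read, ATP is quantified by CellTiter-Glo luminescence after 30 min at room temperature.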
# [11] = p53 small molecule agonists, cell-based qHTS assay (AID 1963582; active = well fitted activation curve with a large enough effect in the signal ratio in the repeat runs, not every such curve was filed as active; the % refers to the signal ratio; also: potency is read from the fitted curve at half-maximal effect); details: HCT-116 p53RE-bla reporter, beta-lactamase FRET ratio, 16 h; series mostly up to 66 µM
# Summary of the method: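 Agonist activity was scored from beta-lactamase FRET fluorescence in p53RE-bla cells treated 16 h at 37 C with compounds in DMSO, substrate incubation being 2 h at room temperature.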
# [12] = cAMP Responsive Elements (CRE) small molecule antagonists, cell-based qHTS assay (AID 1963591; active = well fitted inhibition curve with a large enough effect in the signal ratio in the repeat runs, not every such curve was filed as active; the % refers to the signal ratio); details: CRE-bla HEK293T, beta-lactamase FRET ratio; series mostly up to 92.4 µM
# Summary of the method: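 qHTS in CRE-bla HEK 293T cells: compound in DMSO, then 0.25 uM NKH477 (final), 3 h at 37 °C/5% CO2; beta-lactamase FRET read-out after 2 h substrate incubation.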
# [13] = molecular target: Beta-2 adrenergic receptor (Homo sapiens) (UniProt P07550); test: Adrenergic beta2 receptor (ADRB2) small molecule antagonists, cell-based qHTS assay (AID 1963592); details: CHO-ADRB2 cells, isoproterenol-stimulated cAMP HTRF ratio, 0.5 h; series mostly up to 92.4 µM; also: nearly all actives have a fitted effect of over 50% in size
# Sequence of Beta-2 adrenergic receptor (Homo sapiens) (P07550 whole entry, looked up): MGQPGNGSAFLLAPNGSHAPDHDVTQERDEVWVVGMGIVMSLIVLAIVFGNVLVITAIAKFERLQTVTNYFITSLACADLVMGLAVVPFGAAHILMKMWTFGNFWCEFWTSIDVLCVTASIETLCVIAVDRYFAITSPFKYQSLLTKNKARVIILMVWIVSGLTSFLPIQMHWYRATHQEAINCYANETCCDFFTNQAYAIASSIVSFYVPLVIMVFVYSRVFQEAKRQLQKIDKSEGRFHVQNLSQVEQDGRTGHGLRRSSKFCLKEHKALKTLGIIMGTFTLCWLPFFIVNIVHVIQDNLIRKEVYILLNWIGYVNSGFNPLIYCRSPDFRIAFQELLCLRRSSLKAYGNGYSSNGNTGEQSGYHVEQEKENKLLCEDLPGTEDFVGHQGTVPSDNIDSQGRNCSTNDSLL
# Summary of the method: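 Cells (CHO, stable ADRB2 overexpression) incubated 18-20hr at 37C; compounds added from DMSO; agonist mix (1nM isoproterenol, 100uM IBMX, 25uM Ro-20-1724) added; 0.5hr RT; d2-cAMP and anti-cAMP-cryptate added; 1hr RT; 665/615 nm read.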
# [14] = molecular target: D(2) dopamine receptor (Homo sapiens) (UniProt P14416); test: Dopamine D2 receptor (DRD2) small molecule agonists, cell-based qHTS assay (AID 1963594); details: HEK293-DRD2 cAMP HTRF, agonist mode, 30 min; series mostly up to 92.4 µM; also: nearly all actives have a fitted effect of over 35% in size
# Sequence of D(2) dopamine receptor (Homo sapiens) (P14416 whole entry, looked up): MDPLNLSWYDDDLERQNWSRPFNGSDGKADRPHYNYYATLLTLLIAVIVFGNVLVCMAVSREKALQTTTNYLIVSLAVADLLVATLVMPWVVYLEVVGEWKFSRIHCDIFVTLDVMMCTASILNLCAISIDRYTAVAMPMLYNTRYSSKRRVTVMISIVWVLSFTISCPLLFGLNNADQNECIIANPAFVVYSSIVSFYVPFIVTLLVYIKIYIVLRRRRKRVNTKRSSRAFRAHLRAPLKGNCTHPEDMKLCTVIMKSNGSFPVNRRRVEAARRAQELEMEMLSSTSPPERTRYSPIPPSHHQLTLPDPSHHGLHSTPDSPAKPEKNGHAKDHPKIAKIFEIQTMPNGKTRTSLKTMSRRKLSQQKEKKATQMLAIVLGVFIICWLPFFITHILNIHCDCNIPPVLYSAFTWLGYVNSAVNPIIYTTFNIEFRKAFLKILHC
# Summary of the method: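 cAMP accumulation in DRD2-HEK293 cells measured by HTRF after 1 h detection; compounds added 10 min before NKH477 (200nM […]) forskolin-analogue stimulation, 30 min at room temperature, with Ro20-1724 present at 0.1 mM final.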
# [15] = molecular target: D(2) dopamine receptor (Homo sapiens) (UniProt P14416); test: Dopamine D2 receptor (DRD2) small molecule antagonists, cell-based qHTS assay (AID 1963595; active = well fitted inhibition curve with a large enough effect in the signal ratio in the repeat runs, with a control signal flat; the % refers to the signal ratio); details: HEK293-DRD2 cAMP HTRF antagonist mode; series mostly up to 92.4 µM
# Summary of the method: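 Stable D2 receptor HEK293 line, 24 h after seeding. Compound preincubated 10 min, then quinpirole (12 nM) with forskolin analogue NKH477 (200 nM), 30 min, room temperature. Detection by time-resolved FRET of cAMP.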
# [16] = molecular target: 5-hydroxytryptamine receptor 2A (Homo sapiens) (UniProt P28223); test: 5-hydroxytryptamine receptor 2A (HTR2A) small molecule agonists, cell-based qHTS assay (AID 1963587); details: HTR2A-CHO cells, calcium flux fluorescence, agonist mode; series mostly up to 76.8 µM; also: nearly all actives have a fitted effect of over 30% in size
# Sequence of 5-hydroxytryptamine receptor 2A (Homo sapiens) (P28223 whole entry, looked up): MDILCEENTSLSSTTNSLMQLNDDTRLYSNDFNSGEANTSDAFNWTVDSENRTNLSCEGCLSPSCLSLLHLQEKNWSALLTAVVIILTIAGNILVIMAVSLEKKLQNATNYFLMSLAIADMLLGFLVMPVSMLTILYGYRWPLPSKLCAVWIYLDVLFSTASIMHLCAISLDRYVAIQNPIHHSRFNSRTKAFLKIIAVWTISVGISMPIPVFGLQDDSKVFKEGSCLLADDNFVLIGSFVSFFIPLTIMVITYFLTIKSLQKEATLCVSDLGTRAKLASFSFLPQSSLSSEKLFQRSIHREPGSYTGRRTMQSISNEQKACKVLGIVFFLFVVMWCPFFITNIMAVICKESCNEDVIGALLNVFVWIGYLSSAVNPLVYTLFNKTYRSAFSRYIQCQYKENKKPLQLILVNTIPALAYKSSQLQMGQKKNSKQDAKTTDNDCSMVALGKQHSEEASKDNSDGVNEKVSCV
# Summary of the method: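 Kinetic calcium-flux fluorescence (2 min, 1 sec intervals) after compound addition in agonist mode. HTR2A-CHO cells were cultured 18 h, then dye-loaded 1 h at 37 C.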
# [17] = molecular target: Muscarinic acetylcholine receptor M1 (Homo sapiens) (UniProt P11229); test: Cholinergic receptor muscarinic 1 (CHRM1) small molecule antagonists, cell-based qHTS assay (AID 1963588); details: CHRM1-CHO antagonist mode, calcium flux fluorescence; series mostly up to 61.5 µM; also: nearly all actives have a fitted effect of over 40% in size
# Sequence of Muscarinic acetylcholine receptor M1 (Homo sapiens) (P11229 whole entry, looked up): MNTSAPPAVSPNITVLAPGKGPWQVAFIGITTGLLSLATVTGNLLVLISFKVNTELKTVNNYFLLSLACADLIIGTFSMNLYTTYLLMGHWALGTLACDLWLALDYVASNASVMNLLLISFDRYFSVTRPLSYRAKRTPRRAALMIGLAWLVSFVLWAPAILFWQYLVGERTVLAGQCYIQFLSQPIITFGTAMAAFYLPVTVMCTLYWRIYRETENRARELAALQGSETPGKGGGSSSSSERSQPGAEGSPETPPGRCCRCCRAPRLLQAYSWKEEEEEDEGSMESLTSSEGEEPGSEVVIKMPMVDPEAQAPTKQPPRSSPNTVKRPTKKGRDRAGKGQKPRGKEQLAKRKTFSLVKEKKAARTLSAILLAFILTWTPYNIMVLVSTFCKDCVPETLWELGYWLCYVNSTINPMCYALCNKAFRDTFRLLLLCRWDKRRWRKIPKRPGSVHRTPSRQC
# Summary of the method: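 CHRM1-CHO calcium-flux assay, antagonist mode. Cells were seeded 18 h, dye-loaded 1 h at 37 C and given compound for 5 min at RT, then acetylcholine was added at 50nM. FDSS fluorescence was read 3 min; 15 concentrations, three runs.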
# [18] = molecular target: Muscarinic acetylcholine receptor M1 (Homo sapiens) (UniProt P11229); test: Cholinergic receptor muscarinic 1 (CHRM1) small molecule agonists, cell-based qHTS assay (AID 1963589); details: CHRM1-CHO cells, agonist mode, calcium flux fluorescence; series mostly up to 76.8 µM; also: nearly all actives have a fitted effect of over 35% in size
# Summary of the method: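 Stable CHRM1-CHO cells (human receptor) were incubated 18 h, dye-loaded for 1 h at 37 C and exposed to test compounds for agonist activity, with calcium-dependent fluorescence followed kinetically.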
# [19] = cAMP Responsive Elements (CRE) small molecule agonists, cell-based qHTS assay (AID 1963590); details: CRE-bla HEK293T, beta-lactamase FRET ratio, 3 h; series mostly up to 92.4 µM
# Summary of the method: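 FRET-based beta-lactamase readout (LiveBLAzer B/G, 2 h RT) quantified CRE activation in HEK 293T CRE-bla cells after 3 h treatment with DMSO-dissolved compounds.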
Compound,Potency [1],Potency [2],Potency [3],Potency [4],Potency [5],Potency [6],Potency [7],Potency [8],Potency [9],Potency [10],Potency [11],Potency [12],Potency [13],Potency [14],Potency [15],Potency [16],Potency [17],Potency [18],Potency [19]
CC(C)NCC(O)c1ccccc1Cl (stereo unspecified),inactive,inactive,inactive,inactive,inactive,inactive,inactive,inactive,inactive,inactive,inactive,inactive,inactive,inactive,inactive,,,,
CC/C(=N\OC/C=C/Cl)C1=C(O)CC(C2CCOCC2)CC1=O (stereo unspecified),inactive,inactive,inactive,inactive,inactive,inactive,inactive,inactive,inactive,inactive,inactive,,inactive,inactive,inactive,inactive,inactive,inactive,
CN1C(=O)CN=C(c2ccccc2)c2cc([N+](=O)[O-])ccc21,inactive,inactive,inactive,inactive,inactive,inactive,inactive,inactive,inactive,inactive,inactive,inactive,inactive,inactive,inactive,,,,inactive
S=C=Nc1cccc2ccccc12,27 µM (active),15.2 µM (active),inactive,inactive,inactive,inactive,inactive,inactive,inactive,inactive,inactive,,inactive,inactive,,,,,inactive
COc1cc(C=O)cc2c1[C@H](COC(N)=O)[C@]1(OC(C)=O)ON2C[C@H]2[C@@H]1N2C(C)=O,9.69 µM (active),inactive,inactive,inactive,inactive,inactive,inactive,inactive,inactive,inactive,3.63 µM (active),,inactive,inactive,inactive,inactive,inactive,inactive,inactive
CCSC(=O)Cl,inactive,inactive,inactive,inactive,inactive,inactive,inactive,inactive,inactive,inactive,inactive,inactive,inactive,inactive,inactive,inactive,,inactive,inactive
NC(=O)C(Cl)Cl,inactive,inactive,inactive,inactive,inactive,inactive,inactive,inactive,inactive,inactive,inactive,inactive,inactive,,inactive,inactive,inactive,inactive,inactive
